An excerpt weighted towards active compounds, which were near 0.56% of everything screened.
KinaseGlo FLuc = Counterscreen for Luciferase (Kinase-Glo TM) Inhibition; Luciferin 4-monooxygenase (Photuris pensylvanica), Q27757; Kinase-Glo luciferase, ATP luminescence, 8 min; Potency, µM (doses to about 38.3 µM), without a hit: at the top dose activity change, negative = inhibition, usual class: inhibitors; 200,000 compounds, 0.28% hits; AID 1379, 2008; further: potency means the concentration at half of the fitted maximal effect; on the % scale 0 is the no-effect control and ±100 the full control effect; nearly all actives have a fitted effect of over 60% in size
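Light output from Kinase-Glo luciferase with luciferin and 10 uM ATP in 50 mM imidazole pH 7.2, KCl, MgCl2, Tween 20, BSA; compound pin-delivered, 8-min ambient incubation, then luminescence read.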
GALK inhibitor = qHTS Assay for Inhibitors of Human Galactokinase (GALK); Purified GALK, Kinase-Glo residual ATP luminescence; Potency, µM (doses to about 57.5 µM), without a hit: at the top dose activity change, negative = inhibition, hits mostly inhibitors; 270,000 compounds, 0.007% hits; further: potency means the concentration at half of the fitted maximal effect; on the % scale 0 is the no-effect control and ±100 the full control effect
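Human GALK (5 nM) with 35 uM ATP and 100 uM galactose in 20 mM HEPES pH 8.0, 5 mM MgCl2, 60 mM NaCl, 1 mM DTT, 0.01% BSA. After 1 h at room temperature, leftover ATP was read by Kinase-Glo Plus luminescence.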
Tb PFK inh-1 = qHTS Assay to Find Inhibitors of T. brucei phosphofructokinase; AID 485367, 2010; ATP-dependent 6-phosphofructokinase (Trypanosoma brucei brucei), O15648; Potency, µM (series often up to 57.5 µM), inactives show top-dose activity, negative = inhibition, actives largely listed as inhibitors; 330,000 compounds, 0.17% hits; T. brucei PFK, ADP-Glo luminescence;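 further: potency means the concentration at half of the fitted maximal effect; 0% = uninhibited 1x PFK enzyme wells and -100% = no-enzyme wells; nearly all actives have a fitted effect of over 60% in size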
Target sequence (O15648 whole entry, looked up): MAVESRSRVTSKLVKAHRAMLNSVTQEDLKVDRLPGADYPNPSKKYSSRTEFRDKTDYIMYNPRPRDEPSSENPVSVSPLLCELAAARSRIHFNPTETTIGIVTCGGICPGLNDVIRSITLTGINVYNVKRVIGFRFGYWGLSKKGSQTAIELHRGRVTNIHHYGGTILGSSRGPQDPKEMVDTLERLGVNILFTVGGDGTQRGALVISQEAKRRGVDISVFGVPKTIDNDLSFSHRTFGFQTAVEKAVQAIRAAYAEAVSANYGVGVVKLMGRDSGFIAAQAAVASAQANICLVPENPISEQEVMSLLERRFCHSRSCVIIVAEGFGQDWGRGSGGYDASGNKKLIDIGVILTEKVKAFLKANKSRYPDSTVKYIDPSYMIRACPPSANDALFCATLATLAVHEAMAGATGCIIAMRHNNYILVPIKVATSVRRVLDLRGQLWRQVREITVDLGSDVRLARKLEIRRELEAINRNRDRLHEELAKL
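Compounds were pin-transferred as a titration series up to 57 uM into substrate buffer (0.5 mM F6P, 0.1 mM ATP, pH 8.0), then 1.25 nM PFK was added and reactions ran 45 min before ADP-Glo detection.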
CBFb-RUNX1 inh = qHTS Assay for Compounds Blocking the Interaction Between CBF-beta and RUNX1 for the Treatment of Acute Myeloid Leukemia. 230,000 tested, under 10 active. Runt-related transcription factor 1 (Homo sapiens) + Core-binding factor subunit beta …. AID 1477, 2009. Potency, µM (top dose mostly 59.8 µM), for inactives: at the top dose activity, negative = inhibition, actives largely listed as inhibitors. AlphaScreen CBFb-His/RUNX1-biotin binding, biochemical; further: % of control where 0% means no effect
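Read-out: AlphaScreen. Format: His-CBF-beta with biotinylated RUNX1 (30 nM each) preincubated 20 min, compound 15 min, Ni-chelate plus streptavidin beads 90 min; room temperature throughout.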
PKM2 act = qHTS Assay for Activators of Human Muscle isoform 2 Pyruvate Kinase; Potency, µM (series often up to 57.5 µM), for the others: at the top dose activation, hits mostly activators; AID 1631, 2009; 260,000 compounds, 0.34% hits; purified PKM2, Kinase-Glo ATP luminescence, activation; response scale: 0% is enzyme alone, no compound; further: potency means the concentration at half of the fitted maximal effect; on the % scale 0 is the no-effect control and ±100 the full control effect; nearly all actives have a fitted effect of over 55% in size
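hPK-M2, >95% pure; 0.1 mM ADP / 0.5 mM PEP final; imidazole pH7.2 buffer w/ 7 mM MgCl2, 50 mM KCl; 1 h RT; Kinase-Glo lum. Intermediate enzyme activity for dual inhibitor/activator qHTS.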
TbPFK ATP = Tb PFK orthogonal confirmatory assay using ATP depletion (Kinase-Glo Plus) as an alternative measure of Tb PFK activity: Hit Validation; shares compounds with Tb PFK inh-1; Tb PFK enzyme, ATP depletion, Kinase-Glo Plus luminescence; Potency, µM (highest dose often 57.5 µM), inactives show top-dose inhibition; 1,100 compounds, 47% hits; AID 504636, 2011; calls by dose curve; further: potency means the concentration at half of the fitted maximal effect; nearly all actives have a fitted effect of over 60% in size
Tb PFK inh-2 = Inhibitors of T. brucei phosphofructokinase: Hit Validation; Potency, µM (series often up to 57.5 µM), inactives show top-dose activity change, negative = inhibition, actives largely listed as inhibitors; purified T. brucei PFK, ADP-Glo luminescence, 45 min; 1,100 compounds, 41% hits; shares compounds with Tb PFK inh-1;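 further: potency means the concentration at half of the fitted maximal effect; plate controls were full PFK enzyme control for no effect and no enzyme control for full effect; nearly all actives have a fitted effect of over 60% in size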
* hit, by the source's call; ? = inconclusive; · = no result shown; [ ] = another dose, or the depositor's remark. Unless noted, the call rests on the fitted dose curve; in most records, active means well fitted curve in the direction sought with a large enough effect; inconclusive means small, poorly fitted or top-dose-only effect, or another doubt; inactive means no such curve, though single readings can be large; an effect the other way counts as inactive or inconclusive.

SMILES	KinaseGlo FLuc	GALK inhibitor	Tb PFK inh-1	CBFb-RUNX1 inh	PKM2 act	TbPFK ATP	Tb PFK inh-2
Oc1c(Cl)cc(Cl)cc1CN1CCN(Cc2ccccc2)CC1	-1.0%	2.3%	-1.8%	-7.2%	-11.3%	·	·
O=C(CCN1CCN(Cc2ccccc2)CC1)NNC(=O)Cc1ccc(Cl)c(Cl)c1	-0.3%	-0.9%	16.9µM*	-2.3%	6.0%	8.49µM*	10.7µM*
C[C@H](NC(=O)C1CCN(S(=O)(=O)c2ccccc2)CC1)C(=O)NCc1ccc(Cl)c(Cl)c1	·	-6.3%	26.9µM*	·	·	21.3µM*	?
O=C(O)c1cc(-c2ccco2)nn1-c1ccc(Cl)cc1	-0.9%	0.7%	?	?	-19.8%	?	?
O=C=NCCCCN=C=O	·	·	·	-3.9%	·	·	·
COCc1cc(/C=N\NC(=O)Cc2ccc(Cl)cc2)ccc1OC	-1.0%	0.7%	21.3µM*	0.1%	4.4%	?	?
CCOP(=O)(OCC)C(O)c1ccccc1 (stereo unspecified)	·	-2.1%	-3.8%	4.2%	0.3%	·	·
Fc1ccc(CNc2ncnc3cc(Cl)ccc23)cc1	·	11.1%	19µM*	·	·	?	26.9µM*
CC1=C(C(=O)Nc2ccccc2C(F)(F)F)C(c2ccc(C)s2)NC(=S)N1 (stereo unspecified)	-0.6%	-0.7%	?	3.3%	11.7%	5.2%	4.2%
NS(=O)(=O)C[C-]1C=C[CH]([Sb-]([Cl])([Cl])([Cl])([Cl])[Cl])C=C1.c1ccncc1 (stereo unspecified)	-3.5%[7.66 µM]	·	·	·	·	·	·
CCOP(=O)(Nc1ccc2oc(=O)c3ccccc3c2c1)OCC	·	5.1%	?	16.9%	-6.9%	8.3%	20.5%

Screening results from PubChem BioAssay.
